The list is not random: actives were taken first. Their share in the collection is about 12%.
SARS PLpro yeast: qHTS of Yeast-based Assay for SARS-CoV PLP; actives 0.19% (n = 330,000); S. cerevisiae expressing SARS-CoV PLpro, growth rescue; Potency, µM (titrated, usually from 32.9 µM), inactives show top-dose activity, positive = growth rescue, hits mostly activators; calls by dose curve; note: 0% is about no effect; nearly all actives have a fitted effect of over 55% in size
AmpC inh no detg: qHTS Inhibitors of AmpC Beta-Lactamase (assay without detergent); P00811; AmpC nitrocefin hydrolysis, absorbance 480 nm, 0.0001% Triton; Potency, µM (doses to about 57.1 µM), without a hit: top-dose activity change, negative = inhibition, hits mostly inhibitors; actives 0.52% (n = 330,000); AID 485341, 2010;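 note: plate controls were no compound for no effect and no enzyme for full effect; nearly all actives have a fitted effect of over 20% in size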
Target sequence (P00811 whole entry, looked up): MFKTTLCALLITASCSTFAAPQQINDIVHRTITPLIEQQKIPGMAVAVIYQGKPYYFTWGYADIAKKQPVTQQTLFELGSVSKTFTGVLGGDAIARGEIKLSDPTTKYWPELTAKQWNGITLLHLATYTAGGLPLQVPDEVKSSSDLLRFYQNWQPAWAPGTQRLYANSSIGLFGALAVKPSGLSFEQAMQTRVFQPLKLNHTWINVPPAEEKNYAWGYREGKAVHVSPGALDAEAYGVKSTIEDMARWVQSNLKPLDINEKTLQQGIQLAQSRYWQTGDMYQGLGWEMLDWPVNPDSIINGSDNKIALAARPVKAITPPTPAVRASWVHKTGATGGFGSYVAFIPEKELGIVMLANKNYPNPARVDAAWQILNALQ
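20 mM phosphate pH 7.0 + 0.01% (detergent screen) or 0.0001% Triton X-100; 5.3 nM AmpC reagent; cpd preinc 15 min RT; nitrocefin (800 uM stock) to start; A480 q20 s × 4 min; Activity was normalised to no-enzyme and no-compound control wells.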
Pf growth 96h: Primary qHTS for delayed death inhibitors of the malarial parasite plastid, 96 hour incubation. P. falciparum luciferase reporter growth, 96 h. Potency, µM (series often up to 28.7 µM), without a hit: at the top dose activity change, negative = inhibition, usual class: inhibitors. actives 6.9% (n = 320,000). AID 504834, 2011; note: % is set by controls: 0 for no effect and ±100 for the full control effect
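Compounds incubated with erythrocytes infected by luciferase-expressing P. falciparum (2% hematocrit, 0.05% parasitemia final) for 96 hours, 37 C in 5% CO2. Growth inhibition scored as decreased luciferase luminescence.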
AmpC inh detg: qHTS Inhibitors of AmpC Beta-Lactamase (assay with detergent); AmpC hydrolysis of nitrocefin, absorbance 480 nm, 0.01% Triton; Potency, µM (series often up to 114 µM), for inactives: at the highest dose activity change, negative = inhibition, most hits filed as inhibitors; AID 485294, 2010; actives 0.041% (n = 370,000); P00811;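 note: 0% = no-compound wells and -100% = no-enzyme wells; nearly all actives have a fitted effect of over 25% in size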
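20 mM phosphate pH 7.0 + 0.01% (detergent screen) or 0.0001% Triton X-100; 5.3 nM AmpC reagent; cpd preinc 15 min RT; nitrocefin (800 uM stock) to start; A480 q20 s × 4 min; Activity was normalised to no-enzyme and no-compound control wells.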
Sm TGR inh: qHTS Assay for the Inhibitors of Schistosoma Mansoni Peroxiredoxins. Schistosoma mansoni thioredoxin glutathione reductase (TGR), Q962Y6. purified TGR, DTNB reduction, TNB absorbance 405 nm. Potency, µM (doses to about 114 µM), for inactives: top-dose activity change, negative = inhibition, usual class: inhibitors. actives 3% (n = 360,000); note: % is set by controls: 0 for no effect and ±100 for the full control effect; nearly all actives have a fitted effect of over 60% in size
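TGR 20 nM + NADPH 100 uM (dispensed conc.), cpd preinc 15 min RT; start with NADPH (500 uM addition) then DTNB (15 mM addition). Kinetic TNB absorbance, 405 nm filter. Four-parameter Hill fit across titration.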
Pf growth 48h: Primary qHTS for delayed death inhibitors of the malarial parasite plastid, 48 hour incubation. P. falciparum luciferase growth in erythrocytes, 48 h. Potency, µM (series often up to 28.7 µM), inactives show at the highest dose activity change, negative = inhibition, actives largely listed as inhibitors. actives 5.9% (n = 310,000). AID 504832, 2011; note: % is set by controls: 0 for no effect and ±100 for the full control effect
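Luminescence readout; reporter = integrated firefly luciferase in P. falciparum. RBC culture at 2% hematocrit, 0.1% parasitemia final, 37 C/5% CO2; decreased signal taken as growth inhibition.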
* hit, by the source's call; ? = inconclusive; nt = no result given; [ ] = another dose, or the depositor's remark. Unless noted, calls come from the whole dose curve; as a rule, active = well fitted curve in the direction sought with a large enough effect; inconclusive = small, poorly fitted or top-dose-only effect, or another doubt; inactive = no such curve, though single readings can be large; an effect the other way counts as inactive or inconclusive. Potency is the fitted concentration of half-maximal effect.

SMILES | SARS PLpro yeast | AmpC inh no detg | Pf growth 96h | AmpC inh detg | Sm TGR inh | Pf growth 48h
COCC(=O)N1CCC(Oc2ccc(C(=O)NCc3cc(C(C)C)no3)cc2)CC1 | 3% | -4% | ? | 1% | 1% | 3%
CCOc1cc(OCC)cc(C(=O)O)c1 | -2% | -16% | -19% | -10% | 4% | ?
COc1cc(OC)c(NC(=O)C2CCN(S(=O)(=O)c3ccc4c(c3)oc(=O)n4C)CC2)cc1Cl | nt | nt | nt | 5% | -3% | nt
COCCCNC(=O)Cn1nc(-c2ccccc2OC)ccc1=O | 2% | -8% | 21% | ? | 5% | 5%
O=C(CCS(=O)(=O)c1ccccc1)Nc1nc2ccc(F)cc2s1 | -1% | -18% | ? | -11% | ? | ?
Cc1cccc(C)c1NC(=O)c1nc(SC(C)C)ncc1Cl | nt | nt | nt | 7% | 0% | nt
OC(COc1ccc(F)cc1Cl)CN1CCC(Cc2ccccc2)CC1 (stereo not given) | 0% | 61% | ? | -6% | -10% | 12µM*
O=C(c1[nH]ncc1-c1cccc(Br)c1)C1CO1 (stereo not given) | 0% | -18% | ? | 0% | 11µM* | 15µM*
COc1ccc(CCNC(=O)CCc2nnc(Cc3ccc4c(c3)OCO4)o2)c(OC)c1 | -1% | 72% | 0% | -14% | ? | -5%
CN(CC(=O)N1CCN(Cc2ccccc2)CC1)S(=O)(=O)c1ccc(F)cc1 | 8% | -4% | 12µM* | -8% | -25% | 4%
Cc1cc(C)nc(SCC(=O)Nc2ncc(Cc3cccc(Cl)c3Cl)s2)n1 | 26% | -3% | 22% | -2% | 8% | -19%
O=C1NC(=O)C(c2cccs2)(c2cccs2)N1 | -1% | -18% | 0% | -9% | -7% | 31%
COc1ccc(C2C(C#N)=C(N)N(N(C)C)C3=C2C(=O)CC(C)(C)C3)cc1OC (stereo not given) | -1% | -7% | ? | 2% | 4% | ?
COc1cccc2cc(C(=O)NCCc3c(C)[nH]c4ccc(F)cc34)c(=O)oc12 | nt | nt | nt | 2% | -3% | nt
BrC(=C\c1ccccc1)/C=N/Nc1nc(N2CCOCC2)nc(N2CCOCC2)n1 | -46% | 101% | ? | -6% | ? | 7.4µM*
COCCOC(=O)C1=C(C)NC(=O)N(C(C)=O)C1c1ccc(Cl)cc1 (stereo not given) | -5% | 5% | 2.3µM* | 3% | -1% | ?
Cc1ccc(NC(=O)C[n+]2cc(-c3ccccc3)n3c2CCC3)cc1 | 0% | 11% | 2.1µM* | -1% | 5% | 10µM*
COc1ccc(CCNC(=O)c2c[nH]c3ccccc3c2=O)cc1OC | 2% | 9% | -25% | -18% | -1% | ?
CC1CCN(C(c2ccccc2)c2sc3nc(-c4ccco4)nn3c2O)CC1 (stereo not given) | nt | nt | nt | 2% | 8% | nt
COc1ccc2c(c1)C(=O)N1[C@H]3c4cc(Br)ccc4OC[C@@H]3[C@H](c3ccccc3)[C@]1(C)C(=O)N2 | -7% | -22% | 12µM* | -6% | -13% | ?
CCCc1cc(=O)n2[nH]c(NCc3c(F)cccc3Cl)nc2n1 | 2% | -23% | 12µM* | ? | 5% | 0%
Cc1c(C(=O)NCc2ccc3c(c2)OCO3)sc2nc(-c3ccccc3)cn12 | 7% | -11% | ? | 10% | -4% | nt
COc1ccccc1/C=C/C=N/NC(=O)c1ccc2nc[nH]c2c1 | 7% | 20µM* | 9.3µM* | -15% | -26% | ?

Screening data deposited in PubChem by National Center for Advancing Translational Sciences (NCATS).
